Rows were chosen to be rich in hits. Some 7.4% of all compounds tested hit in one or more screens of this group.
ELG1 genotox – inducers of genotoxicity in HEK293T ELG1-luciferase cells | HEK293T ELG1-luciferase reporter, luminescence, 16 h | Potency, µM (top dose mostly 46 µM), inactives show at the highest dose activity change, positive = activation, hits mostly activators | 1.3% of 330,000 active | AID 504466; also: % of control where 0% means no effect; nearly all actives have a fitted effect of over 60% in size
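Genotoxic stress is detected as increased luminescence from luciferase-tagged ELG1 in HEK293T cells, measured with ONE-Glo after a 16 hr treatment at 37 °C.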
FLuc modulator – counter-screen for miR-21 project: firefly luciferase inhibitors or activators; P08659; purified FLuc, Km substrates, luminescence inhibition; Potency, µM (doses to about 57.5 µM), inactives show at the highest dose activity change, negative = inhibition, usual class: inhibitors; 6.9% of 360,000 active; AID 588342;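 also: plate controls were vehicle for no effect and reference inhibitor for full effect; nearly all actives have a fitted effect of over 55% in size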
Target sequence (P08659 whole entry, looked up): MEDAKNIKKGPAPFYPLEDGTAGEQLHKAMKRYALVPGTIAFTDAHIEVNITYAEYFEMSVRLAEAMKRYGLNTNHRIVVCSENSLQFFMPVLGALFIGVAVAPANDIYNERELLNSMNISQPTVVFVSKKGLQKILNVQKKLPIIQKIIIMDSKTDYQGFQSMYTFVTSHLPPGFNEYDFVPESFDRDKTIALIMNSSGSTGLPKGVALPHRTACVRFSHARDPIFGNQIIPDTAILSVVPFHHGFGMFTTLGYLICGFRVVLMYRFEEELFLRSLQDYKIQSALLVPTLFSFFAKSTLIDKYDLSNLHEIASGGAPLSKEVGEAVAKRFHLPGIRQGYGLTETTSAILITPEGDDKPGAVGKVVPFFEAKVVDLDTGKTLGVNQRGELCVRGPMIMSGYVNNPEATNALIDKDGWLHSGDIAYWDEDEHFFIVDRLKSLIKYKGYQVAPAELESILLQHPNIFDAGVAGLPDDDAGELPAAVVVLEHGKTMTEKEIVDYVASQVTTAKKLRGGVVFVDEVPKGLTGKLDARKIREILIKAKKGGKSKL
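Purified P. pyralis luciferase (10nM final) with 10uM D-luciferin and 10uM ATP (Km levels) in 50mM Tris acetate pH 7.5, 10mM Mg acetate, 0.01% Tween-20, 0.05% BSA; qHTS 6-point titration, ~60 µM downward; luminescence read.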
Rab9 promoter act – Rab9 promoter activation | Huh7 Rab9 promoter-luciferase reporter, luminescence, 24 h | Potency, µM (doses to about 9.22 µM), for inactives: top-dose activation, negative = inhibition, most hits filed as activators | 2.8% of 320,000 active | AID 485297; also: % of control where 0% means no effect; nearly all actives have a fitted effect of over 60% in size
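Luminescence read-out: Huh7 cells stably expressing Rab9-luciferase, treated 24 h with compound at 37 °C, then lysed with luciferase reagent for 10 min at ambient before reading.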
SMN2 splice up – SMN2 splice variant enhancement; 2.8% of 210,000 active; Potency, µM (top dose mostly 46.1 µM), for the others: at the top dose activity change, positive = activation, actives largely listed as activators; AID 1458; HEK293 SMN2-luciferase splicing reporter, luminescence, 30-36 h; also: % of control where 0% means no effect; nearly all actives have a fitted effect of over 55% in size
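qHTS luciferase splicing reporter: luminescence rises when SMN2 exon 7 is included in transfected HEK293 cells. Compound exposure lasted 30-36 h at 37C, with 4.5 mM final sodium butyrate as control, followed by a ONE-Glo read.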
NPC1 promoter act – activators of NPC1 promoter; 2.4% of 320,000 active; Potency, µM (top dose mostly 9.22 µM), inactives show top-dose activation, usual class: activators; AID 485313; Huh7 NPC1 promoter luciferase reporter, 24 h; also: % of control where 0% means no effect; nearly all actives have a fitted effect of over 60% in size
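Luciferase expression driven by the NPC1 promoter was measured in stably transfected Huh7 cells after a 24 h compound incubation, using a luciferase reagent and a luminescence read.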
Numbers without * were called inactive; ? = inconclusive; · = not tested or not shown; [ ] = remark or other dose. Calls follow the shape of the dose curve; as a rule, active = well fitted curve in the direction sought with a large enough effect; inconclusive = small, poorly fitted or top-dose-only effect, or another doubt; inactive = no such curve, though single readings can be large; an effect the other way counts as inactive or inconclusive. Potency is read from the fitted curve at half-maximal effect.

SMILES	ELG1 genotox	FLuc modulator	Rab9 promoter act	SMN2 splice up	NPC1 promoter act
COC(=O)c1sc2nc3c(cc2c1N)CCCC3	?	3.01µM*	0.501µM*	10µM*	1.41µM*
CCn1cc(C(=O)N2CCN(c3cccc(Cl)c3)CC2)c(=O)c2cc(S(=O)(=O)N3CCC(C)CC3)ccc21	·	?	·	-8.1%	·
Cc1cc(N2CCCCC2)n2ncc(-c3ccccc3)c2n1	?	0.269µM*	0.316µM*	3.6%	0.447µM*
CCN(CC)c1nn2c(=O)c(C(=O)NCc3ccc(N(C)C)cc3)cnc2s1	·	-2.2%	·	·	·
O=C(Oc1ccccc1F)c1nc(SCc2ccccc2F)ncc1Cl	·	-16.3%	·	7.3%	·
Cc1ccc(-n2nc(CO)c(C(=O)NC(C)CCCc3ccccc3)n2)cc1C (stereo not given)	·	?	·	8.1%	·
COc1ccc(NC(=O)c2ccc(OCC3CCCO3)cc2)cc1Cl (stereo not given)	6.7%	2.39µM*	?	·	?
Cn1c(=O)[nH]c(=O)c2c1nc(SCCC(=O)O)n2Cc1cccc(Br)c1	2.3%	2.6%	2.0%	·	-3.0%
Cc1ccnc(N2C(=O)c3ccccc3C2O)c1 (stereo not given)	1.84µM*	6.01µM*	?	11.2µM*	1µM*
CCCOc1ccc(-c2nnc(-c3ccco3)o2)cc1	?	0.757µM*	0.447µM*	?	0.501µM*
COC(=O)c1ccc(C(NC(=O)OCc2ccccc2)/C(C)=C/[C@@H](C)C(=O)N[C@@H](CO)Cc2ccccc2)cc1 (stereo not given in full)	·	·	·	-3.3%	·
CC(/C=C1\SC(=O)N(CCCC(=O)O)C1=O)=C\c1ccccc1	-8.6%	5.36µM*	-30.5%[0.369 µM]	-76.4%	-31.8%
CC1=C(C(=O)N2CCN(c3ccc(Cl)cc3)CC2)C2(CCC(C)CC2)OC1=O (stereo not given)	·	-1.6%	·	5.3%	·
COc1ccccc1NC1=C(C)C(=O)CC1	20.6µM*	-2.4%	-5.5%	17.8µM*	-3.5%
Oc1ccc(-c2cnc(-c3ccc(O)cc3)nc2)cc1	2.91µM*	1.07µM*	?	·	1.12µM*
O=C(Nc1nc(-c2ccc(F)cc2)cs1)C1CCCO1 (stereo not given)	10.6%	12µM*	23.2%	11.3%	17.9%
O=[N+]([O-])c1ccccc1NC(=S)N/N=C/c1ccc(O)c(O)c1	3.66µM*	19µM*	?	·	?
CCc1nnc(NC(=O)c2ccc(OC)cc2)s1	-8.9%	4.78µM*	0.316µM*	3.16µM*	0.708µM*
COc1ccc(-c2nnc(SCC#N)o2)cc1	?	-6.8%	1.4%	-9.7%	0.0%
COCC(C)n1c(C)cc(C(=O)CSc2ncccn2)c1C (stereo not given)	?	15.1µM*	3.98µM*	11.2µM*	3.16µM*
CC(Sc1ncnc2c1cnn2-c1ccccc1)C(=O)NCC1CCCO1 (stereo not given)	2.0%	?	-4.4%	·	-4.9%
CCCCOC(=O)Nc1nnc(CC)s1	14.6µM*	?	?	13.5%	16.4%
CN(C)c1ccc(C(=O)N/N=C/c2ccccn2)cc1	?	13.5µM*	2.51µM*	·	2.82µM*
Cc1[nH]c2ccccc2c1C(=O)C(=O)Nc1ccc2c(c1)OCO2	17.1%	16.9µM*	?	·	?
CCOc1ccc(N=C/C=C/c2ccccc2)c(O)c1	?	8.49µM*	?	·	?
SMILES	ELG1 genotox	FLuc modulator	Rab9 promoter act	SMN2 splice up	NPC1 promoter act
COc1cc(C(=O)N/N=C/c2sc(=O)n(-c3ccccc3)c2Cl)cc(OC)c1OC	6.7%	6.01µM*	-7.6%	-4.5%	-4.2%
CCOc1ccc2[nH]c(C(=O)N/N=C/c3ccc(OC)cc3)cc2c1	5.9%	10.7µM*	-18.1%	·	-8.1%
Clc1ccc(OCCCCSc2ncccn2)cc1	-2.0%	?	6.9%	-17.3%	-3.2%
O=C(NCCc1ccccc1)c1ccccc1NC(=O)C1CCCO1 (stereo not given)	?	?	1.26µM*	3.55µM*	1.41µM*
NC(=O)c1cc(-c2csc(-c3cccnc3)n2)ccc1O	3.6%	?	3.7%	·	24.3%
COc1ccc(-c2[nH]c(-c3ccc(O)cc3)nc2-c2ccccc2)cc1	·	?	·	-25.5%	·
COc1ccc(NC(=O)c2ccc(Oc3ncccn3)cc2)cc1	?	16.9µM*	?	12.1%	15.5%
c1ccc(-c2cccs2)nc1	-2.4%	5.5%	-0.1%	·	0.7%
NNC(=O)CNC(=O)c1ccccc1F	0.1%	-4.1%	-4.9%	10.1%	-2.2%
CCOC(=O)N1CCN(C(=O)c2ccccc2NC(=O)COc2ccccc2)CC1	-4.3%	-19.5%	4.3%	·	21.6%
COC(=O)c1ccc(NC(=O)CSc2ccccc2)cc1	?	26.9µM*	?	17.2%	18.5%
CNC(=S)N1CCN(c2nc(-c3ccc(Cl)cc3)cs2)CC1	4.1%	?	-0.7%	·	-5.9%
O=C(CSc1ncc2c(n1)-c1ccccc1N(Cc1ccc(Cl)cc1)S2(=O)=O)c1ccccc1	·	6.5%	·	·	·
COc1cccc(NC(=O)c2cccc(C)c2[N+](=O)[O-])c1	?	19µM*	?	?	9.9%
Cc1cc(NC(=O)C(C)(C)C)cc(-c2nc3ncccc3o2)c1O	·	?	·	-11.2%	·
O=C(NCCc1ccc(Cl)cc1)c1ccc2nccnc2c1	15.8%	10.7µM*	3.98µM*	·	2.24µM*
N/C(=N\OC(=O)COc1ccccc1Cl)c1ccc(Cl)cc1	?	?	0.1%	?	-1.6%
COC(/C=C/Nc1ccc(OC)cc1)=C(C#N)C#N	-0.4%	-0.9%	-24.1%	12.5%	-5.9%
O=C(Nc1ccc2c(c1)OCCO2)c1c(F)cccc1F	3.26µM*	6.01µM*	3.16µM*	12.6µM*	2.51µM*
COc1ccccc1/C=N/OC(=O)c1ccc(F)cc1	3.4%	3.38µM*	0.6%	·	3.3%
O=C(COc1ccc(Cl)cc1)Nc1ccccc1Cl	?	16.9µM*	-3.7%	·	15.6%
Cc1ccc(N2CCN(CCc3nc4cc(NC(=O)c5ccco5)ccc4n3C)CC2)cc1	-16.5%	-6.1%	0.7%	-32.3%	-2.3%
N=C1/C(=C/c2ccc(-c3cccc(C(=O)O)c3)o2)C(=O)N=C2SC=C(c3ccccc3)N12	1.8%	23.9µM*	25.0%	16.7%	0.1%
COc1ccc(C(=O)N/N=C/c2ccccn2)cc1OC	-1.1%	-6.4%	8.9%	·	-0.8%
COc1cc(-c2cc(C(=O)Nc3ccc(O)cc3)c3ccccc3n2)cc(OC)c1OC	-10.3%	?	-8.4%	·	3.3%
CNC(=O)C1CCC(Cn2c(=O)[nH]c3ccsc3c2=O)CC1 (stereo not given)	·	-1.9%	·	·	·
Oc1cccc(/C=N/Nc2nn3cnnc3c3ccccc23)c1	-2.6%	8.49µM*	8.9%	·	15.0%
CCc1cccc(NC(=O)c2cnc(SC)nc2-c2ccccc2)c1	·	-12.5%	·	·	·

High-throughput results: PubChem BioAssay, National Center for Advancing Translational Sciences (NCATS)
